What is called inhibition is the change of the read-out against control, counted positive when it falls.

The values that follow come from PubChem BioAssay AID2069 (Sanford-Burnham Center for Chemical Genomics, 2009).

In all, about 1,200 compounds went through this assay and about 210 (18%) were called active. A selection follows. Values without a mark were called inactive. Rule as the data show it: active = inhibition above about 30%; inactive = the rest.

The assay in a line: fluorescence readout artefact check – biochemical, HTRF, uHTS, artefact control for SUMOylation inhibitor project, confirmation (AID 2069). The following applies: HTRF interference counterscreen, at 35 µM, active compounds read high. (In general: Time-resolved FRET reads energy transfer from a long-lived donor to a nearby acceptor.)
As to `Cc1cc(C)c(S(=O)(=O)NCC23C=CC(O2)C2C(=O)N(c4ccccc4)C(=O)C23)c(C)c1` (centres undefined), the inhibition is -17.5%.
`COc1cccc(-c2nc(SCC(=O)Nc3nc(-c4ccccc4)c(C)s3)[nH]c(=O)c2C#N)c1`: the inhibition is -0.65%.
The same measure for `N#Cc1c(-c2ccc(Cl)cc2)cc(-c2cccs2)nc1SCC(=O)O`: -4.9%; for `COc1ccc(NC(=S)Nc2ccc3nsnc3c2)cc1`: 15.8%.
The same measure for `O=C(COc1ccc(Cl)cc1)Nc1nnc(-c2ccc3c(c2)CCCC3)o1`: -7.05%.
For `CC(C)(C)c1cnnn1-c1cccc([N+](=O)[O-])c1`, the inhibition is 6.3%.
Take `O=c1oc2cc(O)ccc2cc1-c1ccc(F)cc1`: the inhibition was 45.8% (active).
Take `O=C(CNc1cccc2ccccc12)N/N=C/c1ccccn1`: the inhibition was 17.4%.
Consider `O=C(O)CSc1cc(C(=O)c2cc(F)ccc2O)cn2c(=O)c3c(-c4ccccc4)csc3nc12`, for which the inhibition is 28.9%.
Consider `Cc1cc(C)cc(NC(=S)Nc2cccc3cnccc23)c1`, for which the inhibition is -5.7%.
On to `N#Cc1sc2nc(-c3ccccc3)cc(-c3ccco3)c2c1N`, for which the inhibition is 26.3%.
Consider `CC1=CC(C)(C)N2C(=O)C(=Nc3ccc(O)cc3)c3cccc1c32`, for which the inhibition was -3.6%.
For `Cc1c(C)c2cc(Cl)c(O)c(CN3CCN(C)CC3)c2oc1=O`, the inhibition was 30.6% (active).
Turning to `NC(=O)C1CCN(C2=C(NS(=O)(=O)c3ccccc3)C(=O)c3ccccc3C2=O)CC1`, the inhibition was -13.8%.
For the compound `C[n+]1cccc2c(Br)ccc([O-])c21`, the inhibition is -20.8%.
Turning to `COc1ccc2nc3ccccc3nc2c1N`, the inhibition was -67.2%.
For the compound `CCOc1ccc(C2C=C(c3ccccc3)Nc3ncnn32)cc1` (centres undefined), the inhibition was 50.8% (active).
For the compound `COc1ccc(-c2ccc(C(c3c(C)[nH][nH]c3=O)c3c(C)[nH][nH]c3=O)o2)c([N+](=O)[O-])c1`, the inhibition was 1.45%.
In the case of `CC1=CC2(O)OCCN(CCO)C2=CC1=O` (centres undefined), the inhibition is 4.6%.
Regarding `COC(=O)c1cc2c(C)[nH]c(C)c2cc(C(=O)OC)c1=O`, the inhibition is 3.75%.
As for `Cn1c(=O)n(C)c2cc(S(=O)(=O)NCCO)ccc21`, the figure is -3.1%.
On to `CCOc1ccc(NC(=S)Nc2ccc3nsnc3c2)cc1`, for which the inhibition was 19.4%.
The same measure for `Cc1ccc(C)c(S(=O)(=O)C(C#N)c2nc3ccccc3nc2N2CCCC2)c1` (centres undefined): 1.8%; for `O=[N+]([O-])c1c(NCCCO)cc(Sc2nc3ccccc3s2)c2nonc12`: 3.25%; for `N=c1c(S(=O)(=O)c2ccccc2)cc2c(=O)n3ccccc3nc2n1Cc1ccco1`: 14.8%.
As for `Nc1nnc(CC(=O)N/N=C/c2cc([N+](=O)[O-])cc(Br)c2O)s1`, the inhibition was 30% (active).
In the case of `CC1CCCN(c2nc3ccccc3nc2C(C#N)S(=O)(=O)c2ccccc2)C1` (centres undefined), the inhibition was 11.8%.
Consider `Cc1cc(C)n(Cc2ccc(C(=O)N/N=C/c3ccc(-c4ccc([N+](=O)[O-])cc4)o3)o2)n1`, for which the inhibition is 6.7%.
Take `CCN(Cc1cc(=O)n2ccsc2n1)c1cccc2ccccc12`: the inhibition is 1.45%.
As for `N#Cc1c(N)nc2c(c1-c1ccc3c(c1)OCO3)CCc1ccccc1-2`, the figure is 13.8%; as for `O=c1c2ccccc2nc(/C=C/c2cccnc2)n1Cc1ccccc1`, 30.9% (active); as for `COc1ccc(OC)c(/C=C2\S/C(=N/NC(=O)c3ccc4ccccc4c3)NC2=O)c1`, 8.75%.
On to `Cc1ccccc1S(=O)(=O)Nc1nc2ccccc2nc1N1CCc2ccccc2C1`, for which the inhibition was -3.1%.
As for `O=C(O)c1cc(Cl)c(Cl)cc1C(=O)Nc1cccc2ncccc12`, the inhibition is 2.4%.
As to `COc1cc(/C=C(\C#N)C(=O)Nc2cccc(C(=O)O)c2)ccc1OCc1ccc(Cl)cc1`, the inhibition was 19.7%.
As for `CN(C)C=Nc1ccc2nn(-c3ccccc3)nc2c1`, the figure is 58.8% (active); as for `CC(=O)c1ccc2cccc3c2c1N=CN3C`, -3.4%.
As to `Cc1ccc(C(=O)Nc2nnc(CC(=O)N/N=C/c3ccc(O)c(O)c3)s2)cc1`, the inhibition was -1%.
For `Cc1ccc(C)c(-c2nc3ccc(N)cc3[nH]2)c1`, the inhibition was 57% (active).
As for `CN1CCc2cc3c(c4c2[C@H]1[C@H](O)c1ccccc1-4)OCO3`, the figure is 1.95%; as for `N=C1S/C(=C\c2ccc(O)cc2)C(=O)N1c1ccc(F)cc1`, 14.8%; as for `CC1=NN(c2ccccc2)C(=O)/C1=C/c1cccs1`, -3.6%.
The same measure for `CC(=O)Nc1ccc(-c2nc3ccc(NC(C)=O)cc3o2)cc1`: 40.8% (active); for `Cc1cc(=O)oc2cc(OCc3ccc(C(=O)OCC(=O)Nc4ccc(N(C)C)cc4)cc3)ccc12`: 11.7%.
With `O=C(CSc1ccc(Br)c2cccc(Cl)c12)Nc1ccc(S(=O)(=O)Nc2nccs2)cc1`, the inhibition is -50.4%.
Consider `CC1CCCCC1NC(=O)c1cc2c(=O)n3ccccc3nc2n1C` (centres undefined), for which the inhibition is 57.8% (active).
The same measure for `CN(C)c1cc(Cl)c2nonc2c1N`: 4.85%.
On to `S=C(Nc1ccc2nsnc2c1)N1CCCC1`, for which the inhibition was 35.6% (active).
As for `COC(=O)c1cc(O)cc(OC)c1Oc1cc(C)cc(O)c1C(=O)O`, the inhibition is 11%.
For the compound `C#CCOc1ccc(/C=C2/C(=O)N(c3cccc(C(=O)O)c3)N=C2C)cc1OC`, the inhibition was -5.85%.
`O=C(CCc1ccccc1)NNc1cc(N2CCCCC2)nc(N2CCCCC2)n1`: the inhibition is 14.2%.
The same measure for `C=CCOc1c(Cl)cc(CNc2ccc3[nH]c(=O)[nH]c3c2)cc1OC`: -12.6%; for `COc1ccccc1NC(=O)CSc1ccc2nnc(-c3ccccn3)n2n1`: -3.25%.
Consider `CCc1cc2c(=O)c(Oc3ccccc3F)c(C)oc2c(CN(C)C)c1O`, for which the inhibition is 62.9% (active).
As for `CC(=O)c1ccc(-c2ccc(/C=C(/Sc3n[nH]c(C)n3)C(=O)O)o2)cc1`, the figure is -9.75%; as for `Cc1ccccc1NC(=O)c1ccc(N/N=C/c2ccccc2O)c([N+](=O)[O-])c1`, 24.7%; as for `COc1ccc(/C=C2/SC(=S)N(c3ccc(S(=O)(=O)Nc4nccs4)cc3)C2=O)cc1`, -18%.
On to `CC(=O)Oc1c(/C=C(\C#N)C(N)=O)[nH]c2ccccc12`, for which the inhibition is -17.9%.
For `O=c1c(-c2ccccc2)coc2c(CN3CCCC3)c(O)ccc12`, the inhibition was 42% (active).
